Screening data deposited in PubChem by The Scripps Research Institute Molecular Screening Center.
TEAD-YAP block: TEAD-YAP interaction inhibition; HEK-TIYL cells, TEAD-Gal4/YAP UAS-luciferase luminescence; inhibition, % at 9.12 µM; 640,000 tested, 1.4% active; in the data active = inhibition above about 32%;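 also: 0% = median of test compound wells and 100% = reference inhibitor wells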
MITF primary: inhibitors of human MITF; AlphaScreen MITF homodimerization, bead proximity signal; 650,000 tested, 0.91% active; inhibition, % at 2.6 µM; O75030; in the data active = inhibition above about 50%;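 also: 0% = vehicle wells with protein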
FBW7 activator: activators of human E3 ligase FBW7; normalized activity (activation), % at 26.1 µM; 650,000 tested, 0.13% active; Q969H0; AlphaScreen FBW7–phospho-cyclin E peptide binding, activator screen; in the data active = normalized activity above about 1.9%;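 also: purified mutant Fbw7 with reduced substrate affinity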
Target sequence (Q969H0 whole entry, looked up): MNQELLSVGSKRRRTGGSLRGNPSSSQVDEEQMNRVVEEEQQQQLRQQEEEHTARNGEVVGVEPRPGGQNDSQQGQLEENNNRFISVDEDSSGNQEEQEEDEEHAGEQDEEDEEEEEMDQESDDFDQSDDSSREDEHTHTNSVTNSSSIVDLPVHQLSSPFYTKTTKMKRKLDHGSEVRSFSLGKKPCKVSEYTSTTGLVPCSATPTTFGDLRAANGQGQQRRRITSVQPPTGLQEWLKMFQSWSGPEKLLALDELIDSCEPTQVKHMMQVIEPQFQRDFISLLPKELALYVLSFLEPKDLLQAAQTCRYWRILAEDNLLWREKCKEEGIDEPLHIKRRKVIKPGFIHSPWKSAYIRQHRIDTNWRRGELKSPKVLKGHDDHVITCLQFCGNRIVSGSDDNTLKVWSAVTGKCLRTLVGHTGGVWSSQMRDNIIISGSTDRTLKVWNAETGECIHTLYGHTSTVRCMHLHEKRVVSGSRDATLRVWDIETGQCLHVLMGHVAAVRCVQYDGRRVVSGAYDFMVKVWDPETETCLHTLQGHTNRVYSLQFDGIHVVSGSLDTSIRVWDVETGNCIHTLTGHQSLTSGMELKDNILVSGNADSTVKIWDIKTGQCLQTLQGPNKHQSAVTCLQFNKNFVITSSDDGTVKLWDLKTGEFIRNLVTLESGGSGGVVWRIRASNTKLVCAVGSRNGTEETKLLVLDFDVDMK
GPR151 activ: activates the human receptor GPR151; 650,000 tested, 1% active; PathHunter beta-arrestin GPR151 cells, luminescence; activation, % at 11.2 µM; in the data active = activation above about 4.9%;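 also: 0% = median of compound wells and 100% = cells with positive control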
Numbers without * were called inactive; ! = a repeat was not active. Most compounds without a hit are left out; they make up all but 3.5% or so of the library.

For Cc1ccc(NC(=O)c2cc(S(=O)(=O)NCc3ccccc3Cl)ccc2F)cc1 the results were TEAD-YAP block 5, MITF primary 2, FBW7 activator 0 and GPR151 activ 0.
Screening CCOC(=O)c1c(C)oc2ccc(N(C(=O)c3ccncc3)S(=O)(=O)c3ccccc3)cc12 returned TEAD-YAP block 8, MITF primary 7, FBW7 activator 0 and GPR151 activ 1.
`CS(=O)(=O)c1ncc(Cl)c(C(=O)C(C#N)c2nc3ccccc3s2)n1` (stereo not drawn) gave TEAD-YAP block 74*, MITF primary 4, FBW7 activator 0 and GPR151 activ 0.
`COc1c(O)ccc(/C=N/NC(=O)COc2c(C)ccc(C)c2C)c1[N+](=O)[O-]` gave TEAD-YAP block 54*, MITF primary 7, FBW7 activator 0 and GPR151 activ 0.
`CCC/C(O)=C1\C(=O)CC(C)(C)CC1=Nc1ccc(OC)cc1OC` gave TEAD-YAP block 55*, MITF primary 17, FBW7 activator 0 and GPR151 activ 0.
`COC(=O)c1sc2nc(C)c(C(C)=O)cc2c1N` gave TEAD-YAP block -33, MITF primary 41, FBW7 activator 0 and GPR151 activ 0.
`COC(=O)C1=C(C)NC(C)=C(C#N)C1c1cccs1` (stereo not drawn) gave TEAD-YAP block 35*!, MITF primary -12, FBW7 activator 0 and GPR151 activ -1.
Screening Nc1ncnc(N/N=C/c2cccc(Br)c2)c1[N+](=O)[O-] returned TEAD-YAP block 36*, MITF primary 18, FBW7 activator 0 and GPR151 activ -4.
Screening COc1ccc(/C=N\Nc2ncccc2[N+](=O)[O-])c(OC)c1 returned TEAD-YAP block 41*, MITF primary 2, FBW7 activator 0 and GPR151 activ -7.
For Cc1nn(CC(C)C(=O)O)c(C)c1Cl (stereo not drawn) the results were TEAD-YAP block 3, MITF primary -9, FBW7 activator 0 and GPR151 activ -1.
Screening O=C(Nc1ccc(N2CCN(C(=O)c3ccco3)CC2)cc1)c1cccc2ccccc12 returned TEAD-YAP block 55*, MITF primary 9, FBW7 activator 0 and GPR151 activ 0.
`COc1cc(C2=NOC(C(=O)Nc3cccc(O)c3)C2)cc(OC)c1OC` (stereo not drawn) gave TEAD-YAP block 3, MITF primary 2, FBW7 activator 0 and GPR151 activ 0.
CCNc1nc(Oc2ccc(C(=O)OCC)cc2)nc(N(C)C)n1 was read as TEAD-YAP block -2, MITF primary -13, FBW7 activator 0 and GPR151 activ 1.
c1ccc2c(c1)nc(NCCCN1CCOCC1)c1nnnn12 was read as TEAD-YAP block -8, MITF primary 7, FBW7 activator 0 and GPR151 activ -2.
`CCOc1cccc(/C=N/NC(=O)c2ccccc2O)c1O` gave TEAD-YAP block 88*, MITF primary 41, FBW7 activator -1 and GPR151 activ -8.
For COc1cccc(C(=O)C[n+]2cc(-c3ccc(F)cc3)n(C)c2N)c1 the results were TEAD-YAP block 85*, MITF primary 0, FBW7 activator 0 and GPR151 activ -1.
`COc1ccc(-c2nc(NCCc3ccc(O)cc3)c3[nH]cnc3n2)cn1` gave TEAD-YAP block 33*, MITF primary 8, FBW7 activator 0 and GPR151 activ 2.
Screening Cc1ccc(/C=N/NC(=O)C2COc3ccccc3O2)cc1 (stereo not drawn) returned TEAD-YAP block 51*, MITF primary 18, FBW7 activator 0 and GPR151 activ 0.
O=C(Nc1ccc(S(=O)(=O)N2CCCCC2c2cccnc2)cc1)c1ccccc1 (stereo not drawn) was read as TEAD-YAP block 8, MITF primary -2, FBW7 activator 0 and GPR151 activ 0.
COCCn1c(SCC(=O)N(C(C)C)C(C)C)nnc1-c1ccco1 was read as TEAD-YAP block 8, MITF primary 6, FBW7 activator 0 and GPR151 activ 1.
Screening N#Cc1ccc(-c2ccc(OC3CCNCC3)cc2)cc1 returned TEAD-YAP block -42, MITF primary 18, FBW7 activator 0 and GPR151 activ 0.
Oc1ccc(-c2cnn3ccc(NCc4cccnc4)nc23)cc1 was read as TEAD-YAP block 35*, MITF primary -5, FBW7 activator 0 and GPR151 activ 0.
Screening c1ccc(-c2cn3c4c(sc3n2)CCCC4)cc1 returned TEAD-YAP block 85*, MITF primary 4, FBW7 activator 0 and GPR151 activ -7.
Screening Fc1ccccc1-c1cnn2ccc(NCc3cccnc3)nc12 returned TEAD-YAP block 42*, MITF primary 13, FBW7 activator 0 and GPR151 activ 0.
For O=C1CCN(C(=O)c2ccc(-c3nc4ccccc4s3)s2)CC1 the results were TEAD-YAP block 99*, MITF primary 13, FBW7 activator 0 and GPR151 activ -11.
For Cc1ccc(-c2nc3cc(N)ccc3o2)cc1Cl the results were TEAD-YAP block 0, MITF primary -2, FBW7 activator 1 and GPR151 activ -6.
Cc1cc(C=C2C(=O)c3ccccc3C2=O)c(C)n1-c1cc(C(=O)O)cc(C(=O)O)c1 was read as TEAD-YAP block 0, MITF primary 64*, FBW7 activator 0 and GPR151 activ 1.
Screening NS(=O)(=O)c1cc(C(=O)NCCOc2ccc(Cl)cc2)c(Cl)cc1Cl returned TEAD-YAP block 37*, MITF primary -7, FBW7 activator 0 and GPR151 activ -1.
CCNC(=O)[C@H](CC(C)C)NC(=O)c1ccccc1Oc1nc(OC)cc(OC)n1 was read as TEAD-YAP block 1, MITF primary 16, FBW7 activator 0 and GPR151 activ -2.
Screening CCOc1cc(CN2CCC(=O)N(Cc3cccc(C)c3)CC2)ccc1OC returned TEAD-YAP block 3, MITF primary -4, FBW7 activator 0 and GPR151 activ 0.
`Cc1nc2nc(CC(=O)NCc3ccccc3)nn2c(C)c1Cc1cccc(Cl)c1` gave TEAD-YAP block 55*, MITF primary -4, FBW7 activator 0 and GPR151 activ 0.
For COCCn1c(=O)c2c(nc3n2CCN3c2cccc(OC)c2)n(C)c1=O the results were TEAD-YAP block 13, MITF primary 4, FBW7 activator 0 and GPR151 activ 0.
CC(C)n1c(CN(C)Cc2ccccc2)nc2c1c(=O)n(C)c(=O)n2C was read as TEAD-YAP block 50*, MITF primary 7, FBW7 activator 0 and GPR151 activ 2.
COc1ccccc1/C=C(\NC(=O)c1ccccc1)C(=O)Nc1cccc(O)c1 was read as TEAD-YAP block 40*, MITF primary 20, FBW7 activator 0 and GPR151 activ -2.
For Fc1ccc(CSc2nnc3c(n2)[nH]c2ccccc23)c(Cl)c1 the results were TEAD-YAP block 8, MITF primary -2, FBW7 activator 0 and GPR151 activ 0.
